# Results published in PubChem BioAssay (NCI).
# Compounds without any hit were thinned out: in the full panel of roughly 83,000, 20% have a hit.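 48-hour exposure, single concentration, 96-well plates; percent growth endpoint where 0 means no net growth. Active: below 10.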 A number with no mark means an inactive call. Activity calls are given as the source filed them.
# Key:
# Assay in all cases: NCI-60 one-dose screen, 48 h (100 = growth as untreated, 0 = no growth, -100 = all killed)
# [1] = system: DU-145 prostate; details: 10 µM
# [2] = system: K-562 leukemia; details: 10 µM
# [3] = system: MALME-3M melanoma; details: 10 µM
# [4] = system: MDA-MB-231 breast; details: 10 µM
# [5] = system: RXF 393 renal; details: 10 µM
# [6] = system: SF-268 CNS; details: 10 µM
# [7] = system: SF-295 CNS; details: 10 µM
# [8] = system: SF-539 CNS; details: 10 µM
# [9] = system: UACC-257 melanoma; details: 10 µM
# [10] = system: M14 melanoma; details: 10 µM
# [11] = system: HCT-15 colon; details: 10 µM
# [12] = system: HT29 colon; details: 10 µM
# [13] = system: SNB-75 CNS; details: 10 µM
# [14] = system: SNB-19 CNS; details: 10 µM
# [15] = system: U251 CNS; details: 10 µM
# [16] = system: PC-3 prostate; details: 10 µM
# [17] = system: SK-MEL-5 melanoma; details: 10 µM
# [18] = system: UACC-62 melanoma; details: 10 µM unless noted
# [19] = system: LOX IMVI melanoma; details: 10 µM
# [20] = system: SK-MEL-28 melanoma; details: 10 µM
Compound,growth [1],growth [2],growth [3],growth [4] [%],growth [5] [%],growth [6] [%],growth [7],growth [8],growth [9] [%],growth [10] [%],growth [11],growth [12],growth [13],growth [14] [%],growth [15],growth [16] [%],growth [17] [%],growth [18],growth [19] [%],growth [20]
S=c1sc2ccccc2n1CN1CCCCC1,99.8%,124%,86.6%,98.4,110,92.5,102%,105%,104,100,102%,101%,77.6%,104,104%,77.2,104,104%,84.5,106%
O=C1C[C@H](c2ccccc2)[C@H](c2ccccc2)C1,121%,111%,89.6%,99.1,111,105,108%,103%,107,103,102%,105%,91.8%,96.1,103%,79.4,104,90.2%,102,109%
COc1ccc(-c2cc3c(nn2)-c2ccccc2C3=O)cc1,21.2%,21.9%,-21.1% (active),59.5,71.8,39.1,-40.7% (active),82.1%,69.6,42.9,36.7%,-24.8% (active),-4.76% (active),78.9,-3.45% (active),18,85.3,84.7%,43.3,-49.3% (active)
COC(=O)c1ccc(C(C)C)cc1,105%,116%,99.9%,113,122,101,100%,102%,90.9,88.6,96.2%,107%,103%,103,98.6%,90.6,104,99.4%,95,110%
OCc1ccc(-c2ccc(-c3ccc(CO)s3)o2)s1,6.59% (active),-3.52% (active),78.1%,98.8,57,73.4,13.6%,43.8%,32.5,87.6,51%,-26.5% (active),58.8%,78.4,15.3%,73.1,60.6,-35% (active),73.2,
COC(=O)C(O)c1ccccc1 (centres undefined),114%,101%,134%,91,111,102,139%,98%,116,105,105%,122%,93%,102,104%,94.6,104,94.1%,107,103%
CC1(C(=O)O)NC(C(=O)O)Cc2c1[nH]c1ccccc21 (centres undefined),110%,96.9%,90.5%,104,110,113,90.2%,105%,87.6,96.7,110%,109%,88.8%,108,102%,87.4,104,100%,101,103%
COC(=O)c1ccccc1N(C)C,108%,81.4%,101%,112,118,107,98.7%,115%,103,102,103%,94.8%,93.3%,98.8,112%,100,101,105%,94.5,103%
CCCCC/C=N/Nc1nc(C)cc(=O)[nH]1,114%,105%,103%,95.2,105,107,88.8%,108%,93.1,106,116%,105%,99.2%,108,96.6%,88.7,104,102%,94.3,102%
CC1(C(N)=O)CCC(C(=O)O)C1(C)C (centres undefined),113%,114%,74.9%,91.2,104,104,91.2%,96.8%,99.5,108,96.4%,104%,92.4%,99,98.2%,98.1,98,87%,104,103%
CC1CCCCN1C(=S)Nc1ccc(S(=O)(=O)N2CCCCC2)cc1 (centres undefined),106%,84.6%,130%,119,109,97.2,79.2%,96.9%,105,89.2,99.2%,94%,129%,109,95.7%,83,103,95.6%,105,98.6%
CCOC(=O)Nc1cc2c(c(N)n1)N=C(c1ccccc1)CO2,10.6%,10.1%,64.8%,13.6,27.3,38.4,17%,1.93% (active),86.4,15.4,6.55% (active),12.2%,33.5%,37.3,21.8%,29.9,10.2,34.9%,28.5,47.6%
CCOC(=O)CSc1c([N+](=O)[O-])ncn1C,105%,109%,80.4%,96.5,103,103,102%,94.3%,94.6,94.1,93.7%,104%,98.4%,99.6,97.9%,106,96.2,97.8%,97.7,92.6%
CC1CCC2C(C)(C)C3CC12CC1OC13C (centres undefined),117%,123%,107%,110,98.9,110,104%,98.9%,113,109,97.7%,107%,97.5%,102,102%,99.5,96.9,103%,98.3,103%
COc1cc(-c2ccc(NC(=O)NC3CC3)c(OC)c2)ccc1NC(=O)NC1CC1,84.9%,31.2%,102%,71.1,73,62.8,75.9%,67.2%,26.5,75.7,31.2%,48.6%,89.4%,84.7,37.4%,41.6,47.6,70.7%,36.8,86.7%
